Measured values: PubChem BioAssay AID1326 (NMMLSC, 2008)
About 130 (0.068%) of roughly 190,000 compounds were called active. The entries come from a sample that favours actives as a whole. Values without a mark were called inactive. Rule as the data show it: active = inhibition above about 40%; inactive = the rest.

The compounds below were run against ATP-dependent translocase ABCB1 (Homo sapiens) (UniProt P08183) (assay: blockers of ABCB1-mediated dye efflux – cell-based, multiplex, flow cytometry, ABCG2 counter-screen, primary screen (AID 1326;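 also: 0% = vehicle and 100% = reference inhibitor; higher value means more JC-1 retained so stronger ABCB1 efflux block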)). Settings: CCRF-Adr cells, JC-1 efflux, at 6.6 µM, stronger effect = higher value.
Chain of ATP-dependent translocase ABCB1 (Homo sapiens) (P08183 whole entry, looked up): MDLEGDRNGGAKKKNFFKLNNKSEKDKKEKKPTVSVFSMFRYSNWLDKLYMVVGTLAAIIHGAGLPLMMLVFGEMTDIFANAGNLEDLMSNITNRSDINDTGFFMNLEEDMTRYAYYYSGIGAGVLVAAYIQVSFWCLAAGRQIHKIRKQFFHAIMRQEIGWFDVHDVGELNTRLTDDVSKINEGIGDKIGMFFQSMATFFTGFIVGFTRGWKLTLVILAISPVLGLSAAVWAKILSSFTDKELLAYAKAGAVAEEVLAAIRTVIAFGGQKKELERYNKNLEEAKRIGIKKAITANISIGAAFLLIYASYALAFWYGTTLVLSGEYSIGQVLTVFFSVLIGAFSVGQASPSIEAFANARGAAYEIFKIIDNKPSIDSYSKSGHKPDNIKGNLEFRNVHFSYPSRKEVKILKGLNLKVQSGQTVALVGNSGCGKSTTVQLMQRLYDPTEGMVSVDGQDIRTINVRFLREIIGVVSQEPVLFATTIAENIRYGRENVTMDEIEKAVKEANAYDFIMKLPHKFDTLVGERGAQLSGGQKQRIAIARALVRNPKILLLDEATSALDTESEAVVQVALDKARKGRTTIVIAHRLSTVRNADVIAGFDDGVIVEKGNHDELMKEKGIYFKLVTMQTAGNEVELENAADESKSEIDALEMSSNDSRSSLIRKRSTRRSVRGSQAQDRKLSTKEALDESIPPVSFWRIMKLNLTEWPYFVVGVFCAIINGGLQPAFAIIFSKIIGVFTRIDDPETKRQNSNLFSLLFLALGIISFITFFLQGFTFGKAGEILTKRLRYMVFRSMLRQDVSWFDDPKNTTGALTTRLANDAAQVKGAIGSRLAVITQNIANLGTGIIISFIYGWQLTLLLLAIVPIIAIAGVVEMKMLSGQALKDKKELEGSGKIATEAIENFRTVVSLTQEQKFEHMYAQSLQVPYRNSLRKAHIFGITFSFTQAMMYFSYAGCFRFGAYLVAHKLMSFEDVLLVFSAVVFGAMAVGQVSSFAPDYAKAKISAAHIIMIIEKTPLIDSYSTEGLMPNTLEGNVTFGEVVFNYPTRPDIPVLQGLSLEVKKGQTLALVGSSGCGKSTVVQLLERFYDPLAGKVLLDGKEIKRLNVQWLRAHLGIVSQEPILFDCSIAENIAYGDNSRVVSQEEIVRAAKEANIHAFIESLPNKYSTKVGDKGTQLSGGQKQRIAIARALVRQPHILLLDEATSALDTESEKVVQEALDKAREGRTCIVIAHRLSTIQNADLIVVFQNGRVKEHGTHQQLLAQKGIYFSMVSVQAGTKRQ

SMILES | inhibition
O=C(c1ccc(N2CCOCC2)c([N+](=O)[O-])c1)N1CCN(S(=O)(=O)c2cccs2)CC1 | 0.44%
COc1ccc2c(-c3ccccc3)cc(SCC(=O)N(C)C3CCS(=O)(=O)C3)nc2c1 (configuration not stated) | 1.15%
CC(=O)N(CN1C(=O)C2C3C=CC(C3)C2C1=O)c1cccc(Cl)c1 (configuration not stated) | 0.48%
COC(=O)CC1=NN(c2nc(C)cc(C)n2)C(=O)C1 | 3.04%
CCCNCc1cc(OCC)c(OCC(=O)Nc2ccccc2)cc1Br | 0.07%
Cc1ccc(C)c(-n2nnnc2SCC(=O)c2c(N)n(C)c(=O)n(C)c2=O)c1 | -0.82%
COc1ccc(Cl)cc1NC(=O)[C@@H]1CCCN1C(=O)c1cccs1 | 1.1%
CN1CCN(/N=C/c2ccc(C#N)cc2)CC1 | 1.07%
CNC(=O)C(=O)N/N=C/c1ccccn1 | -0.01%
CCC(C(=O)Nc1ccc(C(C)C)cc1)c1ccccc1 (configuration not stated) | 0.19%
S=c1[nH]nc(NCCc2ccccc2)s1 | -0.12%
Cc1nc(CN2CCN(C(=O)CCc3nnc(Cc4c[nH]c5ccccc45)o3)CC2)cs1 | -1.57%
Cc1ccccc1OCC(O)CN1CCN(c2ccccn2)CC1 (configuration not stated) | 2.19%
c1ccc2c(c1)OCCOCCOCCO2 | 0.51%
CC(=O)c1ccc(NC(=O)CSC(=S)N2CCCC2)cc1 | 0.83%
O=C1CN(C(=O)CN2C(=O)NC3(CCCCC3)C2=O)c2ccccc2N1 | 0.2%
Cc1ccccc1NC(=O)c1nn(-c2ccc(F)c(F)c2)ccc1=O | 0.58%
COC(=O)c1ccc(COC(=O)c2cnccn2)cc1 | 0.17%
COc1cccc(C(O)Cc2nc3ccccc3n2C)c1OC (configuration not stated) | -0.47%
COc1ccc(CNC(=O)COC(=O)/C=C/c2ccc(S(=O)(=O)N3CCOCC3)cc2)cc1 | -0.38%
O=C(CN(c1cccc(Cl)c1)S(=O)(=O)c1ccccc1)NN=C1CCCC1 | 0.27%
Cc1ccc(-n2c(SCC(=O)Nc3ncc(Cl)cc3Cl)nc3ccccc32)cc1 | 56.9% (active)
O=C(NCCc1ccccc1)C1CCC(Cn2c(=O)c3ccccc3n(Cc3cccnc3)c2=O)CC1 (configuration not stated) | 4.02%
Cc1ccccc1C1=NC(C(F)(F)F)(C(F)(F)F)c2c(n(-c3ccc(F)cc3)c(=O)[nH]c2=O)N1 | 0%
CCn1c(-c2cccnc2Cl)nc2cc(C)c(C)cc21 | 0.26%
Cc1c(Cl)c([N+](=O)[O-])nn1CC(=O)NCC1CCCO1 (configuration not stated) | -0.1%

SMILES | inhibition
C=CCn1c(SCC(=O)c2ccc(Br)cc2)nnc1C(C)NC(=O)Cc1ccc(OC)cc1 (configuration not stated) | 1.19%
Cc1c(CCOC(=O)CC23CC4CC(CC(C)(C4)C2)C3)sc[n+]1Cc1ccc([N+](=O)[O-])cc1 | 53.8% (active)
O=C(O)CC(SCC(=O)Nc1ccc(Br)cc1)C(=O)O (configuration not stated) | -0.05%
Cc1c(CCO)sc[n+]1CC(=O)OC12CC3CC(CC(C3)C1)C2 | 0.29%
O=C(COC(=O)c1ccccc1C(=O)N1CCN(c2ccccc2)CC1)NCc1ccccc1 | 1.33%
CCCCCc1nnc(NC(=O)c2ccc(=O)n(C)n2)s1 | 0.44%
COc1ccc(C(=O)COC(=O)c2nn(C)c(=O)c3ccccc23)c(OC)c1 | 0.19%
CCOc1ccc(C(=O)Nc2cccc(SC)c2)cc1 | 0.08%
CC(C)CN1CCNC(=O)C1CC(=O)N(C)CC1CCOCC1 (configuration not stated) | 0.15%
CCOc1ccc2nc(NC(=O)c3cc([N+](=O)[O-])ccc3N3CCOCC3)sc2c1 | -1.41%
NNc1nc2c(Cl)cccc2s1 | -1.62%
COCCNC(=S)N/N=C/c1c(C)[nH]c2ccccc12 | -0.55%
CCc1nnc(NC(=O)CSc2nnnn2-c2cccc(C(C)=O)c2)s1 | 0.21%
CCOC(=O)C1(C)NC(c2ccco2)C2C(=O)N(c3ccccc3)C(=O)C21 (configuration not stated) | 0.47%
CCC1CCCCN1S(=O)(=O)Cc1ccccc1Cl (configuration not stated) | 2.08%
Cc1ccc(SCCC(=O)OCC(=O)Nc2ncc(Cl)cc2Cl)cc1 | 0.04%
CCCc1cc(=O)[nH]c(SCc2cc(=O)oc3c(C)c(C)ccc23)n1 | -1.22%
CC1CN(CCCOc2ccccc2-c2ccccc2)CC(C)O1 (configuration not stated) | 3.45%
Nc1nc(SCC(=O)NN(c2ccccc2)c2ccccc2)n[nH]1 | 0.84%
CCC(CC)c1nnc(NC(=O)/C=C/c2ccco2)s1 | 0.26%
COC(=O)c1cc(NC(=O)CN2CCN(C(C)=O)CC2)cc(C(=O)OC)c1 | 1.14%
Cc1ccc(C)c(NC(=O)CCC(=O)N/N=C2/CC(=O)CC(C)(C)C2)c1 | 0.24%
CCn1c(COc2c(C)cccc2C)nnc1SCc1nc2ccccc2c(=O)[nH]1 | 0.72%
Cc1ccc(CNC(=O)CCNS(=O)(=O)c2ccc(Br)s2)cc1 | -0.56%
Cc1nc(CC(=O)NNS(=O)(=O)c2ccc(F)c(Cl)c2)cs1 | 1.15%
O=C(N/N=C/c1ccc([N+](=O)[O-])o1)c1cccc(S(=O)(=O)N2CCOCC2)c1 | 1.78%
